The campaign covered roughly 16,000 compounds. About 5,800 (36%) were called active. Not shown: some 23% with an inconclusive outcome. Some of the results follow. A number with no mark means an inactive call. The call rests on the fitted dose curve; in most records, active means well fitted curve in the direction sought with a large enough effect; inconclusive means small, poorly fitted or top-dose-only effect, or effect the other way; inactive means no such curve, though single readings can be large or run the other way.

Usually AC50 stands for the concentration giving half of the maximal activity seen.
On the % scale 0 is the no-effect control and ±100 the full control effect.

The target of the assay is Cytochrome P450 2C19 (Homo sapiens) (UniProt P33261). Nature of the assay: Cytochrome panel assay with activity outcomes. The note with it: recombinant CYP, pro-luciferin dealkylation, luminescence, p450-cyp2c19; series mostly up to 57.1 µM.
Chain of Cytochrome P450 2C19 (Homo sapiens) (P33261 whole entry, looked up): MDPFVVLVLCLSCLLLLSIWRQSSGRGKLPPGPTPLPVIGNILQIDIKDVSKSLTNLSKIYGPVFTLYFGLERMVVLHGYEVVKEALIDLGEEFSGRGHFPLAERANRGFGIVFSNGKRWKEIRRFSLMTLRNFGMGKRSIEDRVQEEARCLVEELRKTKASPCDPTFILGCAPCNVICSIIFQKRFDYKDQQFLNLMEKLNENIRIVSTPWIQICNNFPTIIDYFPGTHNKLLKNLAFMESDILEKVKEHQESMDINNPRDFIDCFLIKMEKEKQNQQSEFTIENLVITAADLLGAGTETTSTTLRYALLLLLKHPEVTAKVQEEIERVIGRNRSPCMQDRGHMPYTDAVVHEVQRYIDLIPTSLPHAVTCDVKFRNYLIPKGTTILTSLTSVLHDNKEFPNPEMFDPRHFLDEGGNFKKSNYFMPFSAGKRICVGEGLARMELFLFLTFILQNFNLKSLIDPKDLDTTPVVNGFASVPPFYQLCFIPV
Turning to `COc1ccc(C(=O)N2CCC3(CC2)CN(C(=O)Nc2cccc(C#N)c2)C3)cc1`, the AC50 result was “inactive”. On the same count and under the same terms, the figure for `O=C1c2ccccc2S(=O)(=O)N1CCCCN1CCN(c2ncccn2)CC1` is 0.631 µM (active). On the same count and under the same terms, to `Cc1ccc(NC(=O)CN2C(=O)S/C(=C\c3cccn3C)C2=O)cc1` belongs “inactive”; to `COC(=O)c1cc(OC)c(OC)cc1NC(=O)CSc1ccc(C)cc1`, 1.78 µM (active); to `O=c1cc(N2CCN(c3cccc(Cl)c3)CC2)[nH]c(=O)n1C1CCCCC1`, 2.51 µM (active).

`C[C@@H](C(=O)Nc1ccc2ccccc2c1)[C@@H]1C[C@@]1(C)[C@@H](NC(=O)c1cnccn1)c1ccccc1`: the AC50 result was “inactive”. Turning to `COc1ccc2cc(C(=O)CCC(=O)O)ccc2c1`, the AC50 was 2 µM (active). Still for that read-out and setting: to `COCCN1C(=O)c2ccccc2C(C(=O)Nc2ccc3c(c2)OCCO3)C1c1ccc(F)cc1` (centres undefined) belongs 28.2 µM (active); to `CN(C)c1ncc2nc(-c3cc(F)cc(F)c3)c(=O)n(Cc3ccc(F)cc3)c2n1`, “inactive”. The same measure, in the same setting: the entry for `COCCn1c(=O)c(C)nc2cnc(N3CCNCC3)nc21` is “inactive”. Still for that read-out and setting: to `COc1cccc(-c2nc(NCCc3c[nH]c4ccc(OC)cc34)c3ccccc3n2)c1` belongs 1.58 µM (active).

On to `O=[N+]([O-])c1cccnc1N1CCOCC1`, for which the AC50 result was “inactive”. For `CCn1nc(C(=O)Nc2ccccc2C)c(Cl)c1Cl`, the AC50 result is “inactive”. On the same count and under the same terms, the entry for `CCC/C=C(\CCC)C(NC(=O)Oc1ccc(F)cc1)c1ccc(C(=O)OC)cc1` (centres undefined) is “inactive”; for `COc1cccc(-c2cc(NCc3cccnc3)ncn2)c1` it is 10 µM (active); for `O=C(N[C@@H](c1ccccc1)[C@@H]1C[C@H]1C(=O)O)OCc1ccccc1` it is “inactive”. On the same count and under the same terms, to `CCOC(=O)CSC1=NC(=O)/C(=C\c2ccc(OC(C)=O)cc2)S1` belongs 15.8 µM (active).

As to `CO/N=C\[C@@H](NS(=O)(=O)c1ccc(C)cc1)[C@H](C)/C=C\CC(=O)OC`, the AC50 was 3.16 µM (active). As to `O=C(NCCN1CCOCC1)c1nn2c(c1Cl)NC(c1ccccc1)CC2C(F)(F)F` (centres undefined), the AC50 result is “inactive”. On to `Cc1ccc(C(=O)NNC(=O)CSc2nnc(-c3ccncc3)n2-c2ccc(C)cc2)cc1`, for which the AC50 was 5.62 µM (active). Same read-out and setting: to `Cc1ccccc1OCC(=O)NC(=S)Nc1ccc(Br)c(C)n1` belongs “inactive”; to `COc1ccccc1NC(=O)COC(=O)c1ccc(S(=O)(=O)NCc2ccco2)cc1`, 5.01 µM (active); to `CCOC(=O)C1CCCN(C(=O)c2cc3nc(-c4ccc5c(c4)OCO5)cc(C(F)(F)F)n3n2)C1` (centres undefined), 14.1 µM (active). The same measure, in the same setting: to `CC(=O)Nc1ccc(C(=O)NNC(=O)CCc2ccccc2)cc1` belongs “inactive”.

As for `NNC(=O)CCc1ccc2ccc3ccccc3c2c1`, the AC50 was 0.251 µM (active). The same measure, in the same setting: the figure for `Cc1cccc(NC(=S)NNC(=O)c2csc3c2CCCC3)c1` is 10 µM (active). The same measure, in the same setting: to `NC(=O)CNCCC(c1ccccc1)c1ccccc1` belongs “inactive”; to `CCCC(=O)Nc1ccc(C(=O)Nc2cc(C(F)(F)F)ccc2Cl)cc1`, 20 µM (active). Take `CCCCN1CCCC[C@H]1C(=O)Nc1c(C)cccc1C`: the activity, negative = inhibition is -18.3% [at 25.6 µM]. As for `Cc1cc([N+](=O)[O-])c(C)c(Br)c1C`, the activity, negative = inhibition was 8.85% [at 11.4 µM].

Regarding `Cn1cc(C(=O)c2cccc(Cl)c2Cl)cc1C(=O)O`, the AC50 entry is “inactive”. On the same count and under the same terms, the figure for `CN(C)C=Nc1ccc2nn(-c3ccccc3)nc2c1` is 17.8 µM (active); for `CN(C)C(=O)c1ccc(-c2cncnc2NCCN2CCOCC2)cc1` it is “inactive”; for `CC(=O)N1CCN(c2nc(C)nc3sc4c(c23)CCC(C)C4)CC1` (centres undefined) it is 4.47 µM (active).

`CC(C)NC(=O)c1ccc2c(=O)n(Cc3ccco3)c(=S)[nH]c2c1`: the AC50 result was “inactive”. The same measure, in the same setting: to `O=C(O)CCCCCCCC(=O)O` belongs “inactive”; to `COC(=O)[C@@]1(Cc2ccc(OC)cc2)[C@H]2c3cc(C(=O)N4CCCC4)n(CCCNc4ncc(C(F)(F)F)cc4Cl)c3C[C@H]2CN1C(=O)c1ccccc1`, 3.16 µM (active). Still for that read-out and setting: the figure for `C=CCCC(=O)Nc1nc(C)c(-c2csc(Nc3ccc(Cl)cc3)n2)s1` is 1.26 µM (active); for `O=C(Nc1nnc(C2CC2)s1)C1Cc2ccccc2CN1S(=O)(=O)c1ccccc1F` (centres undefined) it is 0.0282 µM (active); for `Cc1cccc(NC(NC(=O)c2cccnc2)C(Cl)(Cl)Cl)c1` (centres undefined) it is 2.82 µM (active). Still for that read-out and setting: to `NC(=S)NCCC[C@@H](N)C(=O)O` belongs “inactive”; to `CCCCNC(=O)[C@@H]1Cc2ccccc2N1C(=O)[C@H](N)CC`, “inactive”.

With `O=C(c1ccco1)N1CCC2(CC1)CN(c1ccccn1)C2`, the AC50 entry is “inactive”.

With `CO[C@@H]1COC(=O)C/C=C\[C@H](C)COC(=O)[C@H](Cc2ccccc2)NC(=O)C/C=C\[C@H]1C`, the AC50 is 2.51 µM (active).

As to `c1ccc(-c2cccc(N3CC4(CCNCC4)C3)c2)cc1`, the AC50 result is “inactive”. Still for that read-out and setting: the entry for `CS(=O)(=O)N1CCC[C@@]2(CCN(C(=O)Nc3cccc(C#N)c3)C2)C1` is “inactive”; for `Cc1cc(NC(=S)NC(=O)CC(C)C)ccc1Br` it is 3.55 µM (active). Still for that read-out and setting: to `Cc1c(-c2ccccc2)oc2c(C(=O)OCCN3CCCCC3)cccc2c1=O` belongs “inactive”; to `CC(=O)[C@@H]1CC[C@@H]2[C@@H]3C[C@H](C)C4=CC(=O)CC[C@@]4(C)[C@H]3[C@H](O)C[C@]21C`, “inactive”; to `C[C@@H](C(=O)Nc1ccc2ccccc2c1)[C@@H]1C[C@@]1(C)[C@@H](NC(=O)Oc1ccc(F)cc1)c1ccccc1`, “inactive”. In the case of `c1ccc(C[C@@H](Nc2cccnc2)c2ccccc2)cc1`, the AC50 was 1 µM (active). As for `O=C(CSC1=NCCN1)Nc1ccccc1`, the activity, negative = inhibition is -1.95% [at 11.4 µM].

With `COc1ccc(OC)c(C(=O)CSc2nnc(Cc3cccs3)n2CCc2ccccc2)c1`, the AC50 is 1.78 µM (active). Regarding `c1ccc2c(c1)nnn2CN1CCOCC1`, the activity, negative = inhibition was 22.7% [at 11.4 µM].

For the origin of these results see PubChem BioAssay AID1851 (National Center for Advancing Translational Sciences (NCATS), 2009).
